PubChem BioAssay (Tox21)
Records with an inconclusive call do not appear. Activity calls are given as the source filed them. Unless noted, the call rests on the fitted dose curve; in most records, active means well fitted curve in the direction sought with a large enough effect in the repeat runs; inconclusive means weak or mixed curves; inactive means no such curve, though single readings can be large; an effect the other way counts as inactive or inconclusive. Positions of bridges follow the written chain, without caps; N, C: chain ends. Non-standard residues stand in square brackets, D forms with d. Residues, ends and D or L forms follow the SMILES beside them. *: point of attachment. X2 = CC[C@H](C)CCCCC(=O)*; Dab = NCC[C@H](N)C(=O)O

Experiments:
[1] = qHTS assay to identify small molecule antagonists of the glucocorticoid receptor (GR) signaling pathway - cell viability counter screen (AID 720693); further: nearly all actives have a fitted effect of over 55% in size; further: potency means the concentration at half of the fitted maximal effect
[2] = qHTS assay for identifying genotoxic compounds that show differential cytotoxicity against isogenic chicken DT40 cell lines with known DNA damage response pathways - wild type cell line (AID 743012); further: nearly all actives have a fitted effect of over 60% in size; further: potency means the concentration at half of the fitted maximal effect
How it was run: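 Endpoint: CellTiter-Glo luminescence, 30 min RT. Cells: wild type DT40, 300/well. Exposure: compounds in DMSO, 40 h, 37 C/5% CO2, after ~0.5 h pre-incubation.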

[3] = qHTS assay for identifying genotoxic compounds that show differential cytotoxicity against isogenic chicken DT40 cell lines with known DNA damage response pathways - Rad54/Ku70 mutant cell line (AID 743015); further: nearly all actives have a fitted effect of over 60% in size; further: potency means the concentration at half of the fitted maximal effect
[4] = qHTS assay to identify small molecule antagonists of the androgen receptor (AR) signaling pathway - cell viability counter screen (AID 743033; further: nearly all actives have a fitted effect of over 45% in size)
[5] = molecular target: Androgen receptor (Homo sapiens) (UniProt P10275); experiment: qHTS assay to identify small molecule agonists of the androgen receptor (AR) signaling pathway using the MDA cell line (AID 743040; further: nearly all actives have a fitted effect of over 20% in size; further: potency means the concentration at half of the fitted maximal effect)
Chain of Androgen receptor (Homo sapiens) (P10275 whole entry, looked up): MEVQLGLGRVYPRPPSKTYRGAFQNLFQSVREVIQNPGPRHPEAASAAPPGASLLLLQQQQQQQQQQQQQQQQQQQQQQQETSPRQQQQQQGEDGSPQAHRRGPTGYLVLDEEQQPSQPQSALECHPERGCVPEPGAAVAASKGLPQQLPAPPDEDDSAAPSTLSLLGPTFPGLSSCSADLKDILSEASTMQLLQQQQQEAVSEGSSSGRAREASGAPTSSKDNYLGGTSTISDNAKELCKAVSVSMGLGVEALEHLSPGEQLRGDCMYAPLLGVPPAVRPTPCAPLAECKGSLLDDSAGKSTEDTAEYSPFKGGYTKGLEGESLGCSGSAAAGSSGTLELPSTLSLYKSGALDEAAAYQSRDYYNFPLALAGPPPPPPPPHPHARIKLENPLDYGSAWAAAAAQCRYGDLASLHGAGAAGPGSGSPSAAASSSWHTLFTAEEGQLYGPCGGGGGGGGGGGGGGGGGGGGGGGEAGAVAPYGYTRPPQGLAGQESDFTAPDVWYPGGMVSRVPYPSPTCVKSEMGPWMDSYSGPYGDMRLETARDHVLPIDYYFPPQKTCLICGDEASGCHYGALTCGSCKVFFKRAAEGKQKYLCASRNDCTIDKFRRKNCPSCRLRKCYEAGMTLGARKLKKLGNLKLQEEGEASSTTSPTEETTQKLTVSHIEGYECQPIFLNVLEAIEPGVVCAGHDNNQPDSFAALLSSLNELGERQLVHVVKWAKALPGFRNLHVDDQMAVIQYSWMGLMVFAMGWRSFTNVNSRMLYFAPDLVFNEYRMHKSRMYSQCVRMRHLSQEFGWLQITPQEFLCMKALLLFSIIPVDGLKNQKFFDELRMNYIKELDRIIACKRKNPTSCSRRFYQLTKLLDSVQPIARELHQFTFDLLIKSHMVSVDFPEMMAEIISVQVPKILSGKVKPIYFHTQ
How it was run: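 Cell-based luciferase reporter: MDA-kb2, MMTV promoter (AR + GR response elements). 16 h compound exposure at 37C; ONE-Glo, 30 min RT, luminescence.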

[6] = qHTS assay to identify small molecule antagonists of the androgen receptor (AR) signaling pathway using the MDA cell line - cell viability counter screen (AID 743041; further: nearly all actives have a fitted effect of over 45% in size; further: potency means the concentration at half of the fitted maximal effect)
How it was run: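 In this qHTS counter assay, fluorescence intensity after CellTiter-Fluor addition indicated viability of MDA-kb2 AR-luc cells given compounds and R1881 for 16 h at 37C.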

[7] = molecular target: Androgen receptor (Homo sapiens) (UniProt P10275); experiment: qHTS assay to identify small molecule antagonists of the androgen receptor (AR) signaling pathway using the MDA cell line (AID 743042; further: nearly all actives have a fitted effect of over 55% in size)
How it was run: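 MDA-kb2 cells (human breast carcinoma, stably carrying an MMTV-luciferase reporter responsive to AR and GR) were plated at 3,000 cells/well and preincubated 5 hr at 37C, then given compound plus R1881 agonist for 16 h. ONE-Glo luminescence was read.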

[8] = qHTS assay for identifying genotoxic compounds that show differential cytotoxicity against isogenic chicken DT40 cell lines with known DNA damage response pathways - Rev3 mutant cell line (AID 743014); further: nearly all actives have a fitted effect of over 55% in size; further: potency means the concentration at half of the fitted maximal effect
[9] = molecular target: Androgen receptor (Homo sapiens) (UniProt P10275); experiment: qHTS assay to identify small molecule antagonists of the androgen receptor (AR) signaling pathway (AID 743035; active means well fitted inhibition curve with a large enough effect in the signal ratio in the repeat runs, not every such curve was filed as active; the % refers to the signal ratio; further: potency means the concentration at half of the fitted maximal effect)
How it was run: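 R1881 agonist challenge of a HEK293 UAS-beta-lactamase AR reporter line in the presence of compound (16 h, 37C); signal taken as FRET fluorescence after 2 h with LiveBLAzer B/G substrate at room temperature.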

[10] = molecular target: Androgen receptor (Homo sapiens) (UniProt P10275); experiment: qHTS assay to identify small molecule agonists of the androgen receptor (AR) signaling pathway (AID 743036; active means well fitted activation curve with a large enough effect in the signal ratio in the repeat runs, with a control signal flat, not every such curve was filed as active; the % refers to the signal ratio; further: potency means the concentration at half of the fitted maximal effect)
How it was run: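 Fluorescence from a beta-lactamase FRET substrate served as read-out in AR-UAS-bla GripTite HEK293 cells. Cells were treated with DMSO-dissolved compounds for 16 h at 37C, then with LiveBLAzer B/G substrate for 2 h at room temperature.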

Measured: Potency

N#CC(c1ccc(Cl)cc1)c1c(Cl)cc(-n2ncc(=O)[nH]c2=O)cc1Cl (centres undefined)
active: [2] 29.8 µM | [3] 29.8 µM
inactive: [1] | [4] | [5] | [6] | [7]

CN1CCN(C2=Nc3ccccc3Cc3ccccc32)CC1
active: [2] 26.6 µM | [8] 23.7 µM
inactive: [1] | [4] | [6]

CC(=O)O[C@]1(C(C)=O)CC[C@H]2[C@@H]3CCC4=CC(=O)CC[C@]4(C)[C@@]3(F)[C@@H](O)C[C@@]21C
active: [9] 8.49 µM | [5] 0.0531 µM
not listed: [8]
inactive: all other assays above

CC(/C=C/C=C(\C)C(=O)O[C@@H]1O[C@H](CO[C@@H]2O[C@H](CO)[C@@H](O)[C@H](O)[C@H]2O)[C@@H](O)[C@H](O)[C@H]1O)=C\C=C\C=C(C)\C=C\C=C(/C)C(=O)O[C@@H]1O[C@H](CO[C@@H]2O[C@H](CO)[C@@H](O)[C@H](O)[C@H]2O)[C@@H](O)[C@H](O)[C@H]1O
inactive: [1] | [2] | [3] | [4]

CC(C)[C@@H]1CC[C@@H](C)C[C@H]1OC(=O)c1ccccc1O
not listed: [8] | [9]
inactive: all other assays above

CCc1ccc(S(=O)(=O)O)cc1
not listed: [8]
inactive: all other assays above

CCCCC/C=C\C/C=C\C/C=C\CCCCC(=O)O
inactive: [1] | [2] | [8] | [6]

C=C1CC[C@H](O)CC1=C/C=C1\CCC[C@]2(C)[C@@H]([C@H](C)CC[C@@H](O)C(C)(C)O)CC[C@@H]12
active: [1] 21.3 µM | [2] 7.5 µM | [3] 13.3 µM
not listed: [8] | [9]
inactive: all other assays above

C/C1=C2N=C(/C=C3N=C(/C(C)=C4\[N-]C(C(CC(N)=O)C4(C)CCC(=O)NCC(C)OP(=O)([O-])OC4C(CO)OC(n5cnc6cc(C)c(C)cc65)C4O)C4(C)N=C1C(CCC(N)=O)C4(C)CC(N)=O)C(CCC(N)=O)C\3(C)C)C(CCC(N)=O)C/2(C)CC(N)=O.[CH3-].[Co+3] (centres undefined)
active: [6] 23.7 µM
inactive: [1] | [2] | [8] | [4]

CC(=O)Nc1c(I)c(C(=O)N[C@H]2C(O)O[C@H](CO)[C@@H](O)[C@@H]2O)c(I)c(N(C)C(C)=O)c1I (some centres undefined)
inactive: [1] | [2] | [8] | [4] | [6]

CCCCCCCCCCCCCCCCCC(=O)OCCO
inactive: [1] | [2] | [8] | [4] | [6]

O=C(NNCS(=O)(=O)O)c1ccncc1
inactive: [1] | [2] | [8] | [4] | [6]

O.O=C([O-])CC([S-])C(=O)[O-].[Au+].[Na+].[Na+] (centres undefined)
inactive: [1] | [2] | [8] | [4] | [6]

Cc1ccccc1CNc1ncnc2c1ncn2[C@@H]1O[C@H](CO)[C@@H](O)[C@H]1O
inactive: [1] | [4] | [6]
active: [2] 16.8 µM | [8] 21.1 µM

CCC(=O)OCC(=O)[C@@]1(OC(=O)CC)[C@@H](C)C[C@H]2[C@@H]3CCC4=CC(=O)C=C[C@]4(C)[C@@]3(Cl)[C@@H](O)C[C@@]21C
active: [2] 13.3 µM | [8] 15 µM | [5] 0.0094 µM
inactive: [1] | [6] | [7]

O=C(O)[C@@H](O)[C@H](O)[C@H](O)[C@@H](O)C(=O)O (tested in a mixture with another compound)
inactive: [1] | [2] | [8] | [4] | [6]

CO[C@H]1C=CO[C@@]2(C)Oc3c(C)c(O)c4c(O)c(c5c(nc6cc(C)ccn65)c4c3C2=O)NC(=O)/C(C)=C\C=C[C@H](C)[C@H](O)[C@@H](C)[C@@H](O)[C@@H](C)[C@H](OC(C)=O)[C@@H]1C
inactive: [1] | [6]
active: [2] 26.6 µM | [8] 23.7 µM

CCCOc1ccc2nc(NC(=O)OC)sc2c1
active: [2] 2.37 µM | [8] 2.66 µM
inactive: [1] | [4] | [6]

CC(CN1c2ccccc2Sc2cccnc21)N(C)C (centres undefined)
inactive: [1] | [8] | [4] | [6]
active: [2] 29.8 µM

C[C@]12CCC(=O)C[C@@H]1CC[C@@H]1[C@@H]2CC[C@]2(C)C=CC[C@@H]12
inactive: [1] | [2] | [8] | [4] | [6]

Cc1ncc(COP(=O)(O)O)c(CN)c1O
inactive: [1] | [2] | [3] | [4]

CC(C)(C)NC[C@H](O)COc1ccccc1C1CCCC1
inactive: [1] | [4] | [6]
active: [2] 6.39 µM | [8] 10.1 µM

COC(=O)[C@H]1[C@H]2C[C@@H]3c4[nH]c5cc(OC)ccc5c4CCN3C[C@H]2C[C@H](OC)[C@@H]1OC
inactive: [1] | [2] | [3]

C[C@@H]1C[C@H]2[C@@H]3CCC4=CC(=O)C=C[C@]4(C)[C@@]3(F)[C@@H](O)C[C@]2(C)[C@@]1(O)C(=O)COC(=O)c1cccc(S(=O)(=O)O)c1
active: [5] 0.0841 µM
not listed: [8] | [9] | [10]
inactive: all other assays above

CC[C@H](C)CCCCC(=O)N[C@@H](CCN)C(=O)N[C@H](C(=O)N[C@@H](CCN)C(=O)N[C@H]1CCNC(=O)[C@H]([C@@H](C)O)NC(=O)[C@H](CCN)NC(=O)[C@H](CCN)NC(=O)[C@H](CC(C)C)NC(=O)[C@@H](CC(C)C)NC(=O)[C@H](CCN)NC1=O)[C@@H](C)O (X2-[Dab]T[Dab][Dab][Dab][dL]L[Dab][Dab]T; lactam 4-C)
inactive: [1] | [2] | [8] | [4] | [6]

CC1CC(OC(=O)C(O)c2ccccc2)CC(C)(C)C1 (centres undefined)
active: [2] 11.9 µM | [3] 21.1 µM
inactive: [1] | [4] | [6]

O=S(=O)(O)CCCS(=O)(=O)O
inactive: [1] | [2] | [3] | [6]

Nc1c(Br)cc(Br)cc1CNC1CCC(O)CC1 (centres undefined)
active: [10] 4.77 µM | [5] 1.88 µM
not listed: [3] | [8]
inactive: all other assays above

CC[C@H](C)[C@@H]1NC(=O)[C@H](Cc2ccc(O)cc2)NC(=O)[C@@H](N)CSSC[C@@H](C(=O)N2CCC[C@H]2C(=O)N[C@@H](CC(C)C)C(=O)NCC(N)=O)NC(=O)[C@H](CC(N)=O)NC(=O)[C@H](CCC(N)=O)NC1=O
inactive: [1] | [2] | [3] | [4] | [6]

O=C(Nc1ccc(/C=C/c2ccc(NC(=O)c3cc(S(=O)(=O)O)c4cccnc4c3O)cc2S(=O)(=O)O)c(S(=O)(=O)O)c1)c1cc(S(=O)(=O)O)c2cccnc2c1O
active: [3] 29.8 µM
inactive: [1] | [2] | [4] | [6]

CCC(Oc1ccccc1)C(=O)N[C@@H]1C(=O)N2[C@@H]1SC(C)(C)[C@@H]2C(=O)O (some centres undefined)
inactive: [1] | [2] | [3] | [4] | [6]

CC(=O)O[C@H]1CC[C@@]2(C)C(=CC[C@H]3[C@@H]4CC[C@H](C(C)=O)[C@@]4(C)CC[C@@H]32)C1
inactive: [1] | [2] | [3] | [4] | [6]

O=C1CCC(=O)N1CO
inactive: [1] | [2] | [3] | [6]

CNC(=O)c1c(I)c(C(=O)NCC(=O)Nc2c(I)c(C(=O)O)c(I)c(C(=O)NCCO)c2I)c(I)c(N(C)C(C)=O)c1I
inactive: [1] | [2] | [3] | [4] | [6]

O=C(O)CN(CC(=O)O)CC1=CC2C(=CC1=O)Oc1cc(O)c(CN(CC(=O)O)CC(=O)O)cc1C21OC(=O)c2ccccc21 (centres undefined)
inactive: [1] | [2] | [3] | [4] | [5] | [7]

CSc1nc2cc(Oc3cccc(Cl)c3Cl)c(Cl)cc2[nH]1
inactive: [4] | [6]
active: [1] 10.7 µM | [2] 18.8 µM | [3] 21.1 µM

CN(CCO)CC(O)Cn1cnc2c1c(=O)n(C)c(=O)n2C (centres undefined) (tested in a mixture with another compound)
inactive: [1] | [2] | [4] | [6]
